Laboratory results reported in PubChem BioAssay (Tox21).
Values without a mark were called inactive. Active and inactive are the calls of the source. Calls follow the shape of the dose curve; as a rule, active = well fitted curve in the direction sought with a large enough effect in the repeat runs; inconclusive = weak or mixed curves; inactive = flat fitted curve, though single readings scatter.

assay: qHTS assay to test for compound auto fluorescence at 535 nm (green) in HepG2 cells (AID 720675); conditions: green autofluorescence 485/535 nm, 1 h; series mostly up to 91.3 µM; fluorescence, % of fluorescein control: at the top concentration
Description: National Center for Advancing Translational Sciences [NCATS]
NIH Chemical Genomics Center [NCGC]
U.S. Environmental Protection Agency [EPA]
National Institutes of Environmental Health Sciences [NIEHS]
National Toxicology Program [NTP]
U.S. Food and Drug Administration [FDA]
Compound auto fluorescence often interferes with screening of the compound library against various biological targets and signaling pathways. Some of these compounds may have fluorophoric properties. Such properties may interfere with the assay outputs resulting in false positives and/or negatives. To decrease such complications and ensure the compound activities are relevant in terms of biological response, the Tox21 10K compound library was screened for auto fluorescence.
From the fluorophores used as reporter signals in our screening assays, the auto fluorescence equivalencies of compounds against three fluorophores have been evaluated: Triamterene, Fluorescein and Rose Bengal sodium for blue, green and red fluorescence, respectively. The fluorescence intensities were measured using Excitation/Emission wavelengths at 405/460nm, 485/535nm and 540/590nm for blue, green and red labels, respectively. This assay includes the green fluorescence data.
Tox21 Assay Protocol Summary:
2,000 HepG2 cells in 5 uL of culture medium (MEM containing 10% FBS) per well were dispensed into black wall/clear bottom 1536-well plates using a Multidrop Combi Dispenser (ThermoFisher Scientific, Waltham, MA). The assay plates were incubated overnight at 37 C to allow cell attachment to the well bottom, followed by the transfer of 23 nL compound or DMSO vehicle by a pintool work station (Kalypsys , San Diego, CA). After the assay plates were incubated for 1 hr at 37 C and 5% CO2, fluorescence intensities in the assay plates were measured by an Envision (PerkinElmer, Shelton, CT) plate reader using three labels for measuring blue, green and red fluorescence at […] 460, 535 and 590 nm respectively.
% is scaled to controls: 0 for no effect and ±100 for the full control effect.

| Structure (SMILES) | outcome | fluorescence, % of fluorescein control |
| --- | --- | --- |
| NS(=O)(=O)c1cc2c(cc1Cl)NC=NS2(=O)=O | inactive | – |
| CCOC(=O)C1OC1c1ccccc1 (stereo not given) | inactive | – |
| C=C(C)C(=O)OCCCCCC | inactive | – |
| CS(=O)(=O)c1ccc([C@@H](O)[C@@H](CO)NC(=O)C(Cl)Cl)cc1 | inactive | – |
| O=[N+]([O-])c1cccc(Cl)c1 | inactive | – |
| CCc1ccccc1O | inactive | – |
| CCCCCC/C=C/CCCCCCCC(=O)O | inactive | – |
| Oc1ccc2ccccc2c1N=Nc1ccccc1 | inactive | – |
| Cc1cc(Cc2ccc(N)c(C)c2)ccc1N | inactive | – |
| O=S(=O)(O)c1cc(S(=O)(=O)O)c2c(N=Nc3ccccc3)c(O)ccc2c1 | inactive | – |
| C=C1C2CCC(C2)C1(C)C (stereo not given) | inactive | – |
| O=c1c(-c2ccc(O)cc2)coc2cc(O)ccc12 | – | 0.0526% |
| Oc1c(Cl)cc(Cl)c(Cl)c1Cl | inactive | – |
| O=S(=O)(O)CCS | inactive | – |
| NC(=O)NNc1ccccc1 | inactive | – |
| O=C(O)c1ccc([N+](=O)[O-])cc1 | inactive | – |
| Cc1ccc(C)c(C)c1 | inactive | – |
| Cc1cc(=O)[nH]c(C(C)C)n1 | inactive | – |
| Clc1cc(Cl)c(Cl)cc1Cl | inactive | – |
| CCCCCCCCCC(=O)O | inactive | – |

| Structure (SMILES) | outcome | fluorescence, % of fluorescein control |
| --- | --- | --- |
| COC(=O)c1ccc(C(=O)OC)cc1 | inactive | – |
| O=C1CCCCC1 | inactive | – |
| NCCNCCNCCNCCN | inactive | – |
| CC1(C)CC(N=C=O)CC(C)(CN=C=O)C1 (stereo not given) | inactive | – |
| CCCCC(CC)COC(C)=O (stereo not given) | inactive | – |
| c1ccc2ccccc2c1 | inactive | – |
| C/C=C(C)/C=C/C=C(C)C | inactive | – |
| Cc1cc(NS(=O)(=O)c2ccc(N)cc2)no1 | inactive | – |
| Cc1cc(O)c2c(c1)C(=O)c1cc(O)cc(O)c1C2=O | inactive | – |
| CC1=C(/C=C/C(C)=C/C=C/C(C)=C/CO)C(C)(C)CCC1 | inactive | – |
| Oc1ccc(OCc2ccccc2)cc1 | inactive | – |
| COCC(=O)O | inactive | – |
| COC(=O)Nc1nc2ccc(Sc3ccccc3)cc2[nH]1 | inactive | – |
| Oc1ccc2ccccc2c1 | inactive | – |
| O=S(=O)(Oc1ccc(Cl)cc1Cl)c1ccccc1 | inactive | – |
| Cn1c([N+](=O)[O-])cnc1COC(N)=O | inactive | – |
| CC1Cc2ccccc2N1NC(=O)c1ccc(Cl)c(S(N)(=O)=O)c1 (stereo not given) | inactive | – |
| O=C1O[C@H](CO)[C@@H](O)[C@H](O)[C@H]1O | inactive | – |
| CCCCCCCCCCCCOCC1CO1 (stereo not given) | inactive | – |
| CCOC(=O)/C=C\C(=O)OCC | inactive | – |
